Laboratory results taken from PubChem BioAssay AID1159580 (chemical genetic matrix, 2015).
The campaign covered roughly 5,500 compounds. About 2,000 (36%) were called active. Another 18% or so got no clear call; they are omitted. Rule as the data show it: active = normalized growth mostly below about 0.91 (no sharp cut-off); inconclusive = no clear call, values can overlap the other calls; inactive = mostly above about 0.92. The list shows a part of the results.

Assay: chemical genetic growth profiling, strain panel (AID 1159580);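 also: tested at 20 µM; growth read once vehicle control cultures reached saturation at 30 °C; 1 = growth at the plate median or of vehicle wells; lower values mean less growth of the strain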
Conditions: growth OD
[1] = S. cerevisiae deletion strains, locus YGR078C, strain PAC10, active compounds read low
[2] = S. cerevisiae deletion strains, locus YNL322C, strain KRE1, active compounds read low

Measured: normalized growth

CCC(C)N(C)C(=O)c1cc2ccccc2c(-c2ccccc2Cl)n1 (stereo unspecified)
inactive: S. cerevisiae deletion strains, locus YAL040C, strain CLN3, active compounds read low 0.965 | S. cerevisiae deletion strains, locus YDR363W, strain ESC2, active compounds read low 0.973 | S. cerevisiae deletion strains, locus YER002W, strain NOP16, active compounds read low 1.03 | [1] 0.998 | S. cerevisiae deletion strains, locus YNL175C, strain NOP13, active compounds read low 1 | S. cerevisiae deletion strains, locus YNL197C, strain WHI3, active compounds read low 0.95 | S. cerevisiae deletion strains, locus YNL224C, strain SQS1, active compounds read low 0.988 | [2] 0.987 | S. cerevisiae deletion strains, locus YOR083W, strain WHI5 (second series), active compounds read low 0.955

S=c1[nH]c2ccccc2[nH]1
inactive: S. cerevisiae deletion strains, locus YAL013W, strain DEP1, active compounds read low 0.988 | S. cerevisiae deletion strains, locus YBR229C, strain ROT2, active compounds read low 1.01 | S. cerevisiae deletion strains, locus YDL101C, strain DUN1, active compounds read low 1.02 | S. cerevisiae deletion strains, locus YDR150W, strain NUM1, active compounds read low 0.993 | S. cerevisiae deletion strains, locus YEL061C, strain CIN8, active compounds read low 0.982 | [1] 1.02 | S. cerevisiae deletion strains, locus YHR030C, strain SLT2, active compounds read low 1 | S. cerevisiae deletion strains, locus YHR087W, strain rtc3, active compounds read low 1.01 | S. cerevisiae deletion strains, locus YJR043C, strain POL32, active compounds read low 0.988 | S. cerevisiae deletion strains, locus YJR075W, strain HOC1, active compounds read low 1.01 | S. cerevisiae deletion strains, locus YLR039C, strain RIC1, active compounds read low 0.99 | S. cerevisiae deletion strains, locus YLR058C, strain SHM2 (second series), active compounds read low 0.991 | S. cerevisiae deletion strains, locus YLR085C, strain ARP6, active compounds read low 0.976 | S. cerevisiae deletion strains, locus YLR262C, strain YPT6, active compounds read low 0.986 | S. cerevisiae deletion strains, locus YML094W, strain GIM5, active compounds read low 1.06 | S. cerevisiae deletion strains, locus YMR219W, strain ESC1, active compounds read low 0.999 | S. cerevisiae deletion strains, locus YMR263W, strain SAP30, active compounds read low 0.984 | S. cerevisiae deletion strains, locus YMR307W, strain GAS1, active compounds read low 0.87 | S. cerevisiae deletion strains, locus YNL128W, strain TEP1, active compounds read low 1.02 | S. cerevisiae deletion strains, locus YNL153C, strain GIM3, active compounds read low 1.01 | S. cerevisiae deletion strains, locus YNL298W, strain CLA4 (second series), active compounds read low 0.997 | [2] 1 | S. cerevisiae deletion strains, locus YNR030W, strain Alg12, active compounds read low 1.01 | S. cerevisiae deletion strains, locus YPL055C, strain LGE1, active compounds read low 0.961 | S. cerevisiae deletion strains, locus YPL241C, strain CIN2, active compounds read low 1.03 | S. cerevisiae deletion strains, locus YPR135W, strain CTF4, active compounds read low 1.01 | S. cerevisiae strains, strain wild type, active compounds read low 0.995
